AID923: qHTS Assay for Allosteric/Competitive Inhibitors of Caspase-1: Spectroscopic Profiling in AFC Spectral Region; hit rate 1.1% among 75,000; compound fluorescence, AFC spectral region (405/520 nm); Potency, µM (top dose mostly 57.5 µM), without a hit: at the highest dose fluorescence increase, hits mostly activators; further: potency means the concentration at half of the fitted maximal effect; 0% is about no effect
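Baseline compound fluorescence (AFC region, 405 nm ex/520 nm em) taken from the intercept of kinetic reads with 50 nM caspase-1 and 5 uM Ac-WEHD-AFC; normalized to an on-plate AFC standard curve; compounds titrated up to 57 uM.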
HADH2 inh: qHTS Assay for Inhibitors of HADH2 (Hydroxyacyl-Coenzyme A Dehydrogenase, Type II). 3-hydroxyacyl-CoA dehydrogenase type-2 (Homo sapiens), Q99714. recombinant HADH2, NADH fluorescence, beta-hydroxybutyryl-CoA. Potency, µM (titrated, usually from 57.1 µM), for inactives: at the top dose activity change, negative = inhibition, actives largely listed as inhibitors. hit rate 3.4% among 73,000. AID 886, 2007; further: potency means the concentration at half of the fitted maximal effect; on the % scale 0 is the no-effect control and ±100 the full control effect; nearly all actives have a fitted effect of over 60% in size
Target sequence (Q99714 whole entry, looked up, one chain of several): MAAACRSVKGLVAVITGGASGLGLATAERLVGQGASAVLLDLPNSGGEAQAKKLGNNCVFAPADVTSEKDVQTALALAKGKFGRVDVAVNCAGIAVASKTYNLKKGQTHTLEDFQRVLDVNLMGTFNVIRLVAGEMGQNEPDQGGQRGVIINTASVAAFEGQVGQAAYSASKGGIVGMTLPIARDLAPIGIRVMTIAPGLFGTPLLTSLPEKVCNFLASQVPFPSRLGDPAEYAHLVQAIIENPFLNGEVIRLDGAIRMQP
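His-tagged recombinant enzyme from E. coli, 20 nM, preincubated 15 min RT with compound; reaction started with 1 mM NAD+ and 90 uM beta-hydroxybutyryl-CoA in 100 mM Tris-HCl pH 9.0. NADH fluorescence (ex 360/em 450) read over 4 min; last-minus-first difference.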
HSD17B inh: qHTS Assay for Inhibitors of HSD17B4, hydroxysteroid (17-beta) dehydrogenase 4 | Potency, µM (titrated, usually from 57.1 µM), for inactives: at the top dose activity change, negative = inhibition, usual class: inhibitors | 3-hydroxyacyl-CoA dehydrogenase type-2 (Homo sapiens), Q99714 | recombinant HSD17B10, NADH fluorescence kinetic | AID 893, 2007 | hit rate 7.6% among 75,000;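 further: the protocol describes HADH2 (HSD17B10) and not the HSD17B4 of the title; potency means the concentration at half of the fitted maximal effect; on the % scale 0 is the no-effect control and ±100 the full control effect; nearly all actives have a fitted effect of over 70% in size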
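20 nM HADH2, pH 9.0 Tris/Tween; cpd preinc 15 min RT; start w/ 1 mM NAD+ + 90 uM b-hydroxybutyryl-CoA; kinetic fluor ex360/em450 q30s x 4 min; delta last-first.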
A350 autofl: qHTS Assay for Spectroscopic Profiling in A350 Spectral Region; Compound autofluorescence, 340/450 nm, Alexa 350 dye-equivalents; active compounds read high; max dye-equivalent concentration, M; hit rate 11% among 59,000; in the data active means max dye-equivalent concentration above about 10 nM; inconclusive means mostly about 1.1 nM to 9.6 nM
CRE-bla Fsk: Cell signaling CRE-BLA (Fsk stim); CHO CRE-bla reporter (cAMP response element driving beta-lactamase), forskolin EC10, beta-lactamase ratio; Potency, µM (titrated, usually from 38.2 µM), for the others: at the top dose activity change, negative = inhibition, actives largely listed as activators; hit rate 2.5% among 71,000; AID 662, 2007; active means well fitted activation curve with a large enough effect in the signal ratio, with a control signal flat, not every such curve was filed as active; inconclusive means small, poorly fitted or top-dose-only effect, or effect the other way, or a change in a side signal; the % refers to the signal ratio; further: potency means the concentration at half of the fitted maximal effect; % of control where 0% means no effect
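Modulation of forskolin signalling: compounds in titration series added with EC10 NKH 477 to CHO cells carrying a CRE-driven beta-lactamase reporter, 3 h, 37C. CCF4 FRET ratio (460/530 nm, ex 405 nm) gives %activity and AC50.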
4-MU autofl: qHTS Assay for Spectroscopic Profiling in 4-MU Spectral Region | compound autofluorescence, 340/450 nm, 4-MU equivalents; active compounds read high | max dye-equivalent concentration, M | hit rate 11% among 59,000; in the data active means max dye-equivalent concentration above about 10 nM; inconclusive means mostly about 1.1 nM to 9.6 nM
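Compounds in 100 mM Tris, pH 8.0, incubated 15 min at room temperature, then fluorescence read at 340 nm excitation/450 nm emission. Signal converted to 4-MU dye-equivalent concentration using an on-plate six-point 4-MU standard curve.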
The depositor's hits bear a star; i = inactive; ? = inconclusive; nt = no result shown; [ ] = dose if it differs, or a comment. Compounds with a hit are over-represented: about 14% of the library has one in this group of screens. Unless noted, the call rests on the fitted dose curve; in most records, active means well fitted curve in the direction sought with a large enough effect; inconclusive means small, poorly fitted or top-dose-only effect, or another doubt; inactive means no such curve, though single readings can be large; an effect the other way counts as inactive or inconclusive.

SMILES	AID923	HADH2 inh	HSD17B inh	A350 autofl	CRE-bla Fsk	4-MU autofl
O=C1c2ccccc2NC(c2cnc3ccccc3n2)N1O (centres undefined)	1%	-8%	-15%	?	-17%	?
COC(=O)C(O)C1C(C)(C)C(OC(C)=O)C2CC3=C4CC(=O)OC(c5ccoc5)[C@]4(C)CCC3[C@@]1(C)C2=O (some centres undefined)	0%	nt	2%	nt	nt	nt
CCCCC(=O)Nc1cccc(NC(=O)CC)c1	1%	7%	8%	i	-4%	i
CCCc1cc(=O)oc2cc(C)cc(OC(=O)c3ccco3)c12	-1%	2%[11.4 µM]	-2%	nt	?	nt
Nc1nc(=S)c2[nH]cnc2[nH]1	-1%	nt	-3%	nt	nt	nt
N#CC1=C(N)Oc2n[nH]c(-c3cccs3)c2C1c1cccs1 (centres undefined)	-1%	?	13µM*	i	-13%	i
COC(=O)C/C=C/C(C)C(OCc1cccc(-c2ccccc2)c1)C1CCCCC1 (centres undefined)	-1%[11.5 µM]	?	-1%[11.4 µM]	nt	nt	nt
CN(C)c1ccc(C(=C2C=CC(=[N+](C)C)C=C2)c2c(O)c(S(=O)(=O)O)cc3cc(S(=O)(=O)O)ccc23)cc1	0%[11.5 µM]	-3%[11.4 µM]	-20%[11.4 µM]	?	-4%[7.6 µM]	i
COc1cccc(Nc2ncnc3c2cnn3-c2cccc(C)c2)c1	0%	0%	?	nt	nt	nt
Cc1cccc(-c2nnc(SCc3nc4ccccc4[nH]3)n2Cc2ccco2)c1	3%	-3%	0%	i	2.5µM*	i
Cn1c(SCC(=O)NCc2cccs2)nnc1-c1ccc(S(=O)(=O)N2CCCC2)cc1	0%	-7%	3%	i	-4%	i
COc1cc2cc[n+]3cc4c(OC)c(OC)ccc4cc3c2cc1OC	-3%	nt	-6%	nt	nt	nt
CCOC(=O)c1[nH]c2ccc(OC)cc2c1NC(=O)c1ccc2c(c1)OCO2	2%	6%	200%	nt	nt	nt
COCCNc1nc(C)nc2c1nc(-c1ccccc1)n2CCN1CCCCC1	-1%	?	25µM*	nt	?	nt
Cn1nc(C(=O)Nc2cccnc2)c2ccccc2c1=O	0%	-4%	2%	6.2e-07M*	10µM*	6.4e-07M*
C=CCNc1ncnc2c1cnn2-c1ccc(Cl)cc1	-1%	-12%	25µM*	nt	?	nt
O=C(c1cc2c(=O)oc3ccccc3c2s1)N1CCN(c2ccccn2)CC1	3%	3%	2%	i	0%	i
COc1ccc(OC)c2c1CCC2=O	nt	nt	nt	1.8e-07M*	nt	1.6e-07M*
CC1CC(=O)c2cnc(NCc3ccco3)nc2C1 (centres undefined)	1%	10%	3%	1.4e-08M*	18%	1.1e-08M*
COc1ccc(NC(=O)N2CCCC3(CCN(C(=O)c4cccc(F)c4)CC3)C2)cc1	0%	6%	1%	i	-5%	i
O=C(OCc1cc(=O)n2cc(Br)ccc2n1)C1COc2ccccc2O1 (centres undefined)	-1%	1%	-15%	?	-5%	?
COc1ccc(C2OC(=O)c3ccccc3S2)cc1 (centres undefined)	0%	-9%[11.4 µM]	-6%	nt	?	nt
CC1CCC(C(=O)O)NC1c1ccc(C#CCN(C)C)cc1 (centres undefined)	0%[11.5 µM]	-4%[11.4 µM]	10%[11.4 µM]	nt	nt	nt
COCCNC(=O)C(c1ccc(C)o1)N(C(=O)c1snc(C(N)=O)c1N)c1ccc(C)c(C)c1 (centres undefined)	1%	-5%	?	3.5e-08M*	2%	4.2e-08M*
Cc1sc2ncnc(OCC(=O)NCc3cccs3)c2c1C	2%	19%	13%	1e-08M*	-6%	?
